Assay outcomes (PubChem BioAssay)
This is one part of a sample in which hits are shown more often than they occur.
Pf Dd2 inh – blocks in vitro growth of P. falciparum Dd2. P. falciparum Dd2 growth, SYBR Green, 72 h. Potency, µM (highest dose often 28.9 µM), without a hit: at the top dose activity, negative = inhibition, usual class: inhibitors. 120,000 tested, 4.3% active; active = well fitted inhibition curve with a large enough effect;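 note: plate controls were DMSO vehicle for no effect and reference drug for full effect; nearly all actives have a fitted effect of over 65% in size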
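Readout: SYBR Green fluorescence, 485 nm excitation, 535 nm emission, after ~16 h lysis at 37C. Before that, Dd2-infected red cells (2.5% hematocrit) grew 72 h with compound, 29 uM top final concentration.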
* marks the source's active call; other numbers are inactive results; i = inactive; [ ] = another dose, or the depositor's remark. Potency is the fitted concentration of half-maximal effect.

SMILES | Pf Dd2 inh
O=C(NC(=O)c1cccc(F)c1)Nc1ccc(-c2cc(C(F)(F)F)nn2-c2ccccc2)cc1 | -17.8%
CCc1ccc(NC(=O)N(Cc2ccc(C)cc2)Cc2cccn2-c2nnc(N3CCCC3=O)s2)cc1 | 12.6µM*
Cc1nc(-c2ccccc2Br)cc([C@H]2CN3CC[C@H]2C[C@@H]3CNC(=O)c2ccc(C(C)(C)C)cc2)n1 | 3.16µM*
CCCc1nnc(NC(=O)CSc2nnc3c4ccccc4n(CC)c3n2)s1 | -22.2%
OCc1cccc(-c2ccc3ncc(Nc4ccc(OCCN5CCCC5)cc4)n3n2)c1 | 0.794µM*
Cc1ccc(-c2nc3ncccn3c2Nc2ccc3c(c2)OCCO3)cc1 | -21.5%
Cn1nccc1C(=O)N1CCC(c2noc(-c3ccncc3)n2)C1 (stereo not given) | 8.5%[5.79 µM]
CC(C)OCCCNC(=O)C1CC(=O)N(c2n[nH]c3cccc(F)c23)C1 (stereo not given) | -4.1%
CCOC(=O)C1CCN(C(=O)c2cc3sc(C)cc3n2C)CC1 | -4.0%
Cc1cccc(NC(=O)Cn2ccn3nc(-c4ccc(F)cc4)c(CO)c3c2=O)c1 | 1.9%
COc1ccc(-c2cc([C@H]3CN4CC[C@H]3C[C@@H]4CNS(=O)(=O)c3ccccc3)n(C)n2)cc1 | i
Cc1ccccc1Cn1cc(-c2ccncc2)cc1C(=O)O | i
CCOCCc1nnc(NC(=O)C(=O)c2cc(C)n(-c3ccc(C)cc3C)c2C)s1 | 84.2%
CCOC(=O)CCNC(=O)N1CCC(N2C(=O)C3(CCCC3)C2c2scnc2C)CC1 (stereo not given) | -12.0%
CN1c2cc(C(N)=O)ccc2C(=O)N2CCCC21 (stereo not given) | 20.8%
CCOc1ccccc1NC(=O)C(=O)c1cc(C)n(-c2cccc(C)c2C)c1C | 7.08µM*
Cc1ccc(OCC(=O)c2ccc3c(c2)N(CC(=O)NC2CCCCC2)C(=O)CO3)c(Cl)c1 | i
COc1cccc(NC(=O)Cn2c(=O)n(Cc3ccc(F)cc3)c(=O)c3sc4ccccc4c32)c1 | -25.4%
O=S(=O)(c1ccc2c(c1)OCCO2)N1CCC2(CCNCC2)C1 | -4.4%
COc1ccc(C(=O)NC[C@H]2C[C@@H]3CCN2C[C@@H]3c2cc(-c3ccccc3Br)nc(C)n2)cc1 | 7.08µM*
O=S(=O)(NC[C@H]1O[C@H](Cc2cc(CN3CCOCC3)on2)CC[C@@H]1O)c1ccccc1 | 12.6%
Cc1nc(-c2c3n(c(=O)n(CC(=O)Nc4cccc(F)c4)c2=O)CCCCC3)no1 | 7.6%
CCn1c2ccc(F)cc2c2nnc(SCCN3CCCCC3)nc21 | 12.6µM*
CC1CN(C(=O)N2CCC(C(=O)NCCC3=CCCCC3)CC2)c2ccccc2O1 (stereo not given) | -10.8%
CCNC(=O)N[C@H]1[C@H](O)[C@@H](N(C)CCN(C)C)[C@@H]2OC[C@H]1O2 | i
SMILES | Pf Dd2 inh
COc1ccc(C(=O)N[C@@H]2C=C[C@@H](c3c(C)nn(-c4ccccc4)c3C)C2)cc1 | -23.6%[44.1 µM]
O=C(c1ccc2ccccc2n1)N1CCC(n2c(=O)[nH]c3ccccc32)CC1 | -20.6%
CCCCS(=O)(=O)N1C[C@@H](C(N)=O)[C@H](c2n[nH]c(C)n2)C1 | 22.1%
COC(=O)[C@@H](Cc1cccnc1)NC(=O)[C@H]1CN(C(C)=O)CCN1C(=O)N1CCOCC1 | 10.3%
CN(Cc1cccc(O)c1)C(=O)[C@H]1C[C@@H](C(=O)O)N(C)[C@H]1c1ccccc1F | -1.6%
CC(C)Nc1nc2c(-c3cccc(Br)c3)nnn2c2ccccc12 | i
COc1ccc(-c2nc3n(n2)C(c2ccc(O)cc2)C(C(=O)Nc2cccnc2)=C(C)N3)cc1OC (stereo not given) | -4.6%
Cc1nccn1CC(=O)N[C@@H]1CN(Cc2ccccn2)C[C@H]1CN(C)C | 40.4%
Cc1ccc(C(=O)NC[C@H]2C[C@@H]3CCN2C[C@@H]3c2cc(-c3ccccc3Br)nc(C)n2)cc1 | -8.7%
CN1CCN(C(=O)Cc2c[nH]c3ncc(-c4ccc(F)c(Cl)c4)cc23)CC1 | 11.2µM*
COc1cccc(OCc2cc(C(=O)NC(CO)CO)n[nH]2)c1 | -4.3%
CCN(C(=O)Cn1cnc2onc(-c3ccc(F)cc3)c2c1=O)c1cc(C)ccc1C | 10µM*
COc1ccccc1NC(=O)[C@@H]1COCC(=O)N1Cc1ccc(OC)c(OC)c1 | 36.5%
C=C[C@H]1CN2CC[C@H]1C[C@@H]2CNC(=O)c1ccc2c(c1)OCO2 | -3.9%[44.1 µM]
CC(C)CC(=O)Nc1ccc2nc(SCC(=O)N3CCOCC3)sc2c1 | -13.4%
CC(C)NC(=O)C1COC2(CCN(C(=O)CC(C)(C)C)CC2)N1C(=O)c1ccccc1 (stereo not given) | -25.4%
Cc1ncccc1C(=O)N1[C@H]2CC[C@@H]1c1cnc(-c3ccc(F)cc3)nc1C2 | -3.4%
O=C(NCc1ccc(N2CCOCC2)cc1)c1cc[nH]c1C1CCCNC1 (stereo not given) | -3.1%
COc1ccc(Br)c(C(=O)N[C@@H]2C=C(C(=O)NCCC(N)=O)C[C@@H](O)[C@@H]2O)c1 | 38.0%
Cn1ccnc1CN1CCCC(CCc2ccccc2)C1 (stereo not given) | 11.2µM*
CN1CCCCCCN(C(=O)c2ccoc2)[C@H]2CCC[C@H]2C1=O | 3.2%
COc1ccc(CN2CCC3(CC2)CNC(=O)c2ccccc2O3)cc1 | 1.1%
O=C(Nc1ccc(F)c(Cl)c1)c1cc2n(n1)CC(c1ccc3c(c1)OCO3)OC2 (stereo not given) | i
CSc1cccc(NC(=O)Cn2c(N3CCOCC3)nc(C)cc2=O)c1 | i
COc1ccccc1N1CCN([C@@H]2[C@H](O)[C@H](CO)O[C@@H]2CNC(C)C)CC1 | i
SMILES | Pf Dd2 inh
CN(C)CCN(Cc1ccsc1)C(=O)[C@H]1CCC[C@H](O)C1 | -12.3%
CN1CCC2(C1)CN(Cc1ccccc1)c1ccc(C(=O)NCC3CC3)cc12 (stereo not given) | 13.0%[44.1 µM]
COCCn1nnnc1C1CC2(CCOCC2)C(=O)N1Cc1cccc(OC)c1 (stereo not given) | 20.9%
CC[C@H]1CN2CC[C@H]1C[C@@H]2CNC(=O)c1ccc2ccccc2c1 | i
Cc1cccc(C(=O)N2C(C(=O)NCc3ccccc3)COC23CCN(C(=O)CC(C)(C)C)CC3)c1 (stereo not given) | 7.94µM*
O=C(NC1CC(=O)N(Cc2ccc(F)cc2)C1)c1ccn[nH]1 (stereo not given) | -6.1%
CCC1CCCCN1CCCNC(=O)c1ccc2c(c1)N(Cc1cccc(Cl)c1)C(=O)c1ccccc1S2(=O)=O (stereo not given) | -5.9%
COc1ccc2c(c1)C1(CCN(S(=O)(=O)c3ccc(Cl)cc3)C1)C(=O)N2C (stereo not given) | i
COc1ccccc1C(=O)N1CCC2(CC1)CC(OC)CCO2 (stereo not given) | i
O=C(NC1CCCCC1)c1ccc2c(c1)N(Cc1ccc(F)cc1)C(=O)c1ccccc1S2(=O)=O | -8.8%
CCOc1ccccc1C(=O)N1[C@@H]2CC[C@H]1CC(NC(=O)c1ccc(F)cc1)C2 (stereo not given in full) | -22.8%
CC(C)C1=NOC2(CCN(Cc3ccc(C(F)(F)F)cc3)CC2)C1 | -9.0%[44.1 µM]
CCOC(=O)C1CCN(C(=O)c2cc(-c3ccncc3)cn2Cc2ccccc2C)CC1 | 6.31µM*
CCOc1ccc(N(CC)C(=O)c2nn(-c3ccc(OC)cc3)c(=O)c3c2c2ccccc2n3C)cc1 | 3.98µM*
C[C@@H]1C(=O)O[C@H]2[C@H]1CC[C@@]1(C)Cc3sc(NC(=O)COCC(=O)O)nc3[C@@H](C)[C@H]21 | i
CO[C@H]1[C@H](NC(=O)c2ccc(=O)n(C)n2)c2ccccc2C12CCNCC2 | 10.7%
O=C(c1ccc2c(c1)OCO2)N1CCC2(CC1)COc1ccccc1NC2=O | 15.6%
